Data: PubChem BioAssay
Where “and” joins values, the source holds several entries; their conditions need not be identical. Equal entries are not always repeated. Records with an inconclusive call do not appear. For some of these results: Measured potencies and affinities stand elsewhere. Some compounds were tested as several samples or in several runs, with calls that do not always agree. Calls of active or inactive are those of the source. Unless noted, no rule for the calls is given here.

Legend:
[1] = kinase inhibitors against Plasmodium liver-stage infection, cell-based, known kinase inhibitor set, luminescence, hepatoma host viability (AID 624392); conditions: Plasmodium liver stage in hepatoma cells, luciferase luminescence, concentration not given here; liver cell % of control: measured here: host liver cell viability; parasite % of control: stronger effect = lower value;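 also: infected cells incubated roughly two days before readout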
[2] = sensitizers of A549 cells to miR-34 induction, primary screen, imaging, A549 dox-inducible miR-34, nuclei and caspase counts (AID 1347080;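 active = compounds whose cell count with miR-34 switched on is under 0.7 times the count with it off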); conditions: A549 miR-34 inducible, Hoechst nuclei count, 48 h
[3] = survival rescue of mitochondrial mutant cells in low glucose, primary screen, MELAS cybrids, Rieske KO mouse fibroblasts, CellTiter-Glo (AID 1508586;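 active = mean z-score across replicates of 1.96 or higher in either the MELAS or the Rieske mutant cell line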;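 also: z relative to plate mean and SD of compound and empty wells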)
[4] = polyglutamine-triggered caspase-3 activation inhibitors, cell-based (AID 1583); conditions: polyglutamine-induced caspase-3 activation, cell assay; stronger effect = higher value;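 tested at 10 µM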
[5] = suppressors of polyQ aggregation in yeast, 75Q-TubU reporter (AID 1593); conditions: Yeast 75Q polyglutamine aggregation reporter
[6] = rescue of polyQ-huntingtin neuronal dysfunction in worms, whole organism, C. elegans mechanosensory neurons, N-terminal huntingtin (AID 1599); conditions: touch response, stronger effect = higher value
[7] = inhibitors of mitochondrial cytochrome c release, biochemical, purified mitochondria (AID 1603); conditions: stronger effect = lower value;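 also: mouse liver mitochondria challenged with calcium chloride; signal normalized to the plate average as 100%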
[8] = inhibitors of polyQ protein aggregation (AID 1604); conditions: polyglutamine-induced protein aggregation inhibition assay; stronger effect = higher value; tested at 2.5 µM
[9] = enhancers of glutamate uptake in motor neurons, MN-1 cell line (AID 1612); conditions: MN-1 motor neuron cells, stronger effect = higher value;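 also: tested at 1 µM final; 0% = mean of DMSO vehicle wells on each plate; positive means more glutamate uptake than control and negative means less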
[10] = reducers of polyQ inclusions in PC12 cells, cell-based, NGF-treated PC12, GFPQ80 (AID 1614); conditions: PC12 NGF-treated GFP-polyQ80 inclusion reduction;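 also: lower means fewer inclusions and 0 means no inclusions at all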
[11] = suppressors of polyglutamine aggregation in yeast, 75Q-TubH (AID 1616); conditions: S. cerevisiae 75Q-TubH polyglutamine aggregation suppression; stronger effect = higher value
[12] = viability rescue of complex I mutant cybrids, primary screen, cell-based, galactose medium, ATP luminescence (AID 1645843;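 active = z-score of at least 1.8 in each of two replicates, scored against plate mean and spread of sample wells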;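 also: positive z means more ATP and so rescue of galactose-driven cybrid death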); conditions: complex I mutant cybrid cells, 72 h, stronger effect = higher value
[13] = target: ATP-dependent translocase ABCB1 (Homo sapiens) (UniProt P08183); assay: MDR1 (ABCB1) efflux transporter inhibition, cell-based (AID 377; in the data active = fluorescence slope change above about 50%); conditions: MDR1-expressing cells, fluorescent substrate accumulation slope; stronger effect = higher value; concentration not given here
ATP-dependent translocase ABCB1 (Homo sapiens), sequence (P08183 whole entry, looked up): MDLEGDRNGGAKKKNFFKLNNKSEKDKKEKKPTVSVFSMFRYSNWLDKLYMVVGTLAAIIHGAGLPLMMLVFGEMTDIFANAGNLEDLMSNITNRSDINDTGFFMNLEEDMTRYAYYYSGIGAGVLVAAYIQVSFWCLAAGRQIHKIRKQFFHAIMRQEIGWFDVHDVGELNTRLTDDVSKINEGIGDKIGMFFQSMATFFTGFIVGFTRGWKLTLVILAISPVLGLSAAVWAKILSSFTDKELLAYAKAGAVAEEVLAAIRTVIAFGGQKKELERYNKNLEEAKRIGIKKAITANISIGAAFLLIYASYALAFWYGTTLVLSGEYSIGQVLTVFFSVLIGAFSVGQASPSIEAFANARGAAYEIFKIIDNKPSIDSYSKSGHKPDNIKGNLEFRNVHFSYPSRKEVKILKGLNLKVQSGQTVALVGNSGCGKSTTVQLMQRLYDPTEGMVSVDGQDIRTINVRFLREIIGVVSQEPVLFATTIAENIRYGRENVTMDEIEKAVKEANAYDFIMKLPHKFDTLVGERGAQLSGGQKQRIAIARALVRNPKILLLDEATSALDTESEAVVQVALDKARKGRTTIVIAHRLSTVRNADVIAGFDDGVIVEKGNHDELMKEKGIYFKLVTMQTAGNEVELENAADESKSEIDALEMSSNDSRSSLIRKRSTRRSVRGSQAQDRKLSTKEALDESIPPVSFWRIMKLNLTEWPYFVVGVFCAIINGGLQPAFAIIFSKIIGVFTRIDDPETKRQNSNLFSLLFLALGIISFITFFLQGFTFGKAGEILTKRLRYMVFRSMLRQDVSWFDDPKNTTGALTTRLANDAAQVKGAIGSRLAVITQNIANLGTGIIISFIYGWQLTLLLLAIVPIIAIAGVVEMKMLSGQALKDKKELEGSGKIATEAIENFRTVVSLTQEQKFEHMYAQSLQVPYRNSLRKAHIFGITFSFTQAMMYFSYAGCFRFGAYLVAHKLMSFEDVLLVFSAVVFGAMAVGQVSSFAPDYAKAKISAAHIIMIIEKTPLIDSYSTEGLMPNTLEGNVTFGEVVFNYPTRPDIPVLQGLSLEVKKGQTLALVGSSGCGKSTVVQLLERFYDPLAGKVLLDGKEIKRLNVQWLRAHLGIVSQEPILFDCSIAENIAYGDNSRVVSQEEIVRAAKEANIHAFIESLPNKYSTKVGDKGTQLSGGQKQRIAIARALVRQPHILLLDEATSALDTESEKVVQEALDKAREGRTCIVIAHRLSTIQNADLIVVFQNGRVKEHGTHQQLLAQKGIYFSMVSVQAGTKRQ

[14] = liver-stage malaria parasite growth inhibition, primary screen, cell-based, HepG2, luciferase luminescence, HepG2 viability (AID 624349; in the data active = parasite load remaining mostly below about 12%, no sharp cut-off; inactive = mostly above about 10%;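 also: 100% = mean of DMSO negative control wells on the same plate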); conditions: P. berghei liver stage in HepG2, luciferase luminescence, concentration not given here; parasite load remaining: stronger effect = lower value; viability: measured here: HepG2 viability without parasites
[15] = target: NAD(+) hydrolase SARM1 (Homo sapiens) (UniProt Q6SZW1); assay: SARM1 TIR NADase inhibitors, cell lysate, NAD-Glo luminescence (AID 1508614;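 active = compound whose remaining NAD level is above about 45 nM, limit read from the data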;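 also: higher remaining NAD means stronger inhibition of SARM1 NADase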); conditions: SAM-TIR HEK293T lysate NADase, at 1 µM, stronger effect = higher value
NAD(+) hydrolase SARM1 (Homo sapiens), sequence (Q6SZW1 whole entry, looked up, the tested form may be a part): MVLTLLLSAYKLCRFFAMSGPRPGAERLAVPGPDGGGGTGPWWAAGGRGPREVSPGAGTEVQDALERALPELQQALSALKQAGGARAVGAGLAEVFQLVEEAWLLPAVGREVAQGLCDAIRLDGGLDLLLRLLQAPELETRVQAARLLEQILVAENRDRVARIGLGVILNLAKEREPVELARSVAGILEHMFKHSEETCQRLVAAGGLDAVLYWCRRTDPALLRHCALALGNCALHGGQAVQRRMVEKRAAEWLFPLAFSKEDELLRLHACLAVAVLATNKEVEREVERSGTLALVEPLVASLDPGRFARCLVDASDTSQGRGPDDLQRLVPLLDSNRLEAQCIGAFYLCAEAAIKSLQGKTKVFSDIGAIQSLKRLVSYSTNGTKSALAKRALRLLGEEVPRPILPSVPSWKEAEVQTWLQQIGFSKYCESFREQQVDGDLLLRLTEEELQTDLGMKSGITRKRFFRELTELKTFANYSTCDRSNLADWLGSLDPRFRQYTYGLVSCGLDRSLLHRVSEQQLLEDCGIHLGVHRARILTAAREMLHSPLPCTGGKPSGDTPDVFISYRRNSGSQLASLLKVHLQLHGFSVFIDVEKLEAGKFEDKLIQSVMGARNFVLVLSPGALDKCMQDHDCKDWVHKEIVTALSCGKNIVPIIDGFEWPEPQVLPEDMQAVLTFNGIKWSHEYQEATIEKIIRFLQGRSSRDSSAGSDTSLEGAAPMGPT

[16] = target: Mitogen-activated protein kinase 7 (Homo sapiens) (UniProt Q13164); assay: ERK5 transactivation activators in reporter cells, primary screen, cell-based, HTS (AID 1508626;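 active = luciferase signal above three times the same-plate solvent-only control wells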;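 also: luciferase driven by Gal4-ERK5 fusion binding five Gal4 sites before minimal TATA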); conditions: HeLa Gal4-ERK5 transactivation, 18 h, at 5 µM, stronger effect = higher value
Mitogen-activated protein kinase 7 (Homo sapiens), sequence (Q13164 whole entry, looked up, the tested form may be a part): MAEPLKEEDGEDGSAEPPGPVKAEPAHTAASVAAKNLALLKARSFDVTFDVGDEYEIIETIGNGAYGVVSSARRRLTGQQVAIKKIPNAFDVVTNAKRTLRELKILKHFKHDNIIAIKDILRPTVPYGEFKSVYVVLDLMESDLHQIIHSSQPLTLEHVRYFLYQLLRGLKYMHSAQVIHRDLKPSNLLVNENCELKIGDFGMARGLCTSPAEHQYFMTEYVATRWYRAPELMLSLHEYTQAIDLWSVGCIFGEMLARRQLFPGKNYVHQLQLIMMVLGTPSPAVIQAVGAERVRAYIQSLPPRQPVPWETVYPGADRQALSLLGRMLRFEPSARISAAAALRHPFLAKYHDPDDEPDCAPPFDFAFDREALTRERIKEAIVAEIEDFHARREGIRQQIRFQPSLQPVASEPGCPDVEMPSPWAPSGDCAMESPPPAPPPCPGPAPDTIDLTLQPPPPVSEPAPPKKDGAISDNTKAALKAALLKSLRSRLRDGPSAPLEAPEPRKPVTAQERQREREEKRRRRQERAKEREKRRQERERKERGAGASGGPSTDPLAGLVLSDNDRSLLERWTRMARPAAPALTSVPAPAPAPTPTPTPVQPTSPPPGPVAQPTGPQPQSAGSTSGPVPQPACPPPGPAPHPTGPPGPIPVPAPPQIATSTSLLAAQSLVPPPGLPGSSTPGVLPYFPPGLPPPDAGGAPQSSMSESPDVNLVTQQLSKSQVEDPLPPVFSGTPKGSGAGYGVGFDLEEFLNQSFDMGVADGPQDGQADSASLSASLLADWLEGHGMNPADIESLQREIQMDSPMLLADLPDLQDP

[17] = hESC survival regulators, cell-based (AID 493140); conditions: human embryonic stem cell survival screen; stronger effect = higher value;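 also: cells exposed to compounds for four days before counting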
[18] = protection against mutant huntingtin cytotoxicity, PC12 cells, LDH release (AID 1610); conditions: PC12 mutant huntingtin toxicity, final LDH at 4 uM, stronger effect = lower value
[19] = circadian clock period modulators, cell-based, LOPAC library, luminescence reporter (AID 2774); conditions: circadian reporter cells, at 7 µM, actives lie on both sides;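 also: values are relative to mean of DMSO wells on each plate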
[20] = tested on: Hepatitis C virus NS3 helicase; assay: HCV NS3 helicase inhibitors, primary screen, biochemical, fluorescence polarization, LOPAC1280 library (AID 687035; in the data active = inhibition above about 37%); conditions: Purified HCV NS3 helicase, Cy5-dT15 ssDNA binding fluorescence polarization; stronger effect = higher value; concentration not given here
[21] = Cy5 fluorescence quenching or enhancement artefacts, artefact control for HCV NS3 helicase inhibitor project, biochemical, LOPAC1280 (AID 687037); conditions: Cy5-DNA-NS3h complex fluorescence interference counterscreen
[22] = stronger effect = lower value, cell number ratio, induced over uninduced
[23] = measured here: relative caspase fold change +Dox/-Dox
[24] = measured here: total cells with miR-34 induction, stronger effect = lower value
[25] = measured here: total cells without miR-34 induction
[26] = MELAS cybrid survival, CellTiter-Glo 48 h, stronger effect = higher value
[27] = Rieske KO mouse fibroblast survival, CellTiter-Glo 72 h

CCn1c(-c2nonc2N)nc2c(C#CC(C)(C)O)ncc(OCC3CCCNC3)c21 (centres undefined)
liver cell % of control [1]: 56.6% and 72.4% and 90.5% | parasite % of control [1]: 1.73% (inactive) and 5.98% (inactive) and 27.8% (inactive) | fold change [2, 22]: 0.949 (inactive) | fold change [2, 23]: 0.738 | cell count [2, 24]: 6620 | cell count [2, 25]: 6980 | z-score [3, 26]: -0.704 (inactive) | z-score [3, 27]: 0.217

CN=C(N)NCCCC(N)C(=O)O (centres undefined)
inhibition [4]: 9.27% | score [5]: 2.21 | rescue above control [6]: -4.19 | cytochrome c release ratio [7]: 0.94 | inhibition of aggregation [8]: -4.76% | glutamate uptake change [9]: 3.17% | inclusion score [10]: 2 | aggregation suppression score [11]: 1.06 | fold change [2, 22]: 0.944 (inactive) | fold change [2, 23]: 1.42 | cell count [2, 24]: 9430 | cell count [2, 25]: 9990 | z-score [12]: 1.06 (inactive)

Cc1[nH]c(C=C2C(=O)Nc3ccccc32)c(C)c1CCC(=O)O
liver cell % of control [1]: 515% and 322% and 191% | parasite % of control [1]: 51% (inactive) and 49.5% (inactive) and 54.8% (inactive) | fold change [2, 22]: 0.955 (inactive) | fold change [2, 23]: 0.799 | cell count [2, 24]: 7040 | cell count [2, 25]: 7360 | z-score [3, 26]: -0.288 (inactive) | z-score [3, 27]: 0.507

C=C1CC[C@H](O)C/C1=C/C=C1\CCC[C@]2(C)[C@@H]([C@H](C)CCCC(C)C)CC[C@@H]12
fluorescence slope change [13]: 59.6% (active) | parasite load remaining [14]: 130% (inactive) | viability [14]: 106% | fold change [2, 22]: 0.889 (inactive) | fold change [2, 23]: 1.52 | cell count [2, 24]: 8940 | cell count [2, 25]: 10100 | remaining NAD [15]: 10 nM (inactive) | luciferase signal [16]: 48 AU (inactive)

C=N[C@@H](C(=O)N[C@@H]1C(=O)N2[C@@H]1SC(C)(C)[C@@H]2C(=O)O)c1ccccc1
survival [17]: 22.6 (inactive) | parasite load remaining [14]: 47.6% (inactive) and 102% (inactive) | viability [14]: 47.2% and 93.5% | fold change [2, 22]: 0.849 (inactive) | fold change [2, 23]: 1.16 | cell count [2, 24]: 8000 | cell count [2, 25]: 9420 | luciferase signal [16]: 80 AU (inactive)

O=[N+]([O-])OCC(CO[N+](=O)[O-])O[N+](=O)[O-]
parasite load remaining [14]: 15.2% (inactive) | viability [14]: 94.3% | fold change [2, 22]: 0.846 (inactive) | fold change [2, 23]: 4.5 | cell count [2, 24]: 10800 | cell count [2, 25]: 12700 | remaining NAD [15]: 10 nM (inactive)

O=C1NC(=O)C(=Cc2ccc(-c3ccc(F)cc3O)o2)S1
liver cell % of control [1]: 115% and 104% and 93.4% | parasite % of control [1]: 1.06% (inactive) and 3.29% (inactive) and 2.91% (inactive) | fold change [2, 22]: 0.91 (inactive) | fold change [2, 23]: 0.626 | cell count [2, 24]: 8670 | cell count [2, 25]: 9530 | z-score [3, 26]: -0.351 (inactive) | z-score [3, 27]: -0.0319

Cc1ccc([N+](=O)[O-])cc1S(=O)(=O)N(C)N=Cc1cnc2ccc(Br)cn12
liver cell % of control [1]: 52.2% and 52.1% and 55.5% | parasite % of control [1]: 4.51% (inactive) and 2.82% (inactive) and 2.1% (active) | fold change [2, 22]: 0.935 (inactive) | fold change [2, 23]: 0.896 | cell count [2, 24]: 837 | cell count [2, 25]: 896 | z-score [3, 26]: -0.394 (inactive) | z-score [3, 27]: -2.82

CN(C)CC=CC(=O)Nc1cc2c(Nc3ccc(F)c(Cl)c3)ncnc2cc1OC1CCOC1 (centres undefined)
liver cell % of control [1]: 39.8% and 42.2% and 47.1% | parasite % of control [1]: 0.262% (inactive) and 0.42% (inactive) and 32.1% (inactive) | fold change [2, 22]: 0.839 (inactive) | fold change [2, 23]: 1.69 | cell count [2, 24]: 2280 | cell count [2, 25]: 2710 | z-score [3, 26]: 5.09 (active) | z-score [3, 27]: 0.143

CN[C@@H]1C(O[C@H]2O[C@H](CO)[C@@H](N)[C@H](O)[C@H]2O)O[C@H]2C[C@@H](N)[C@@H](O[C@H]3[C@H](O)[C@@H](O)[C@H](N)C[C@@H]3N)OC2[C@@H]1O (some centres undefined)
parasite load remaining [14]: 95.7% (inactive) | viability [14]: 72.5% | fold change [2, 22]: 1.02 (inactive) | fold change [2, 23]: 0.823 | cell count [2, 24]: 9080 | cell count [2, 25]: 8920 | z-score [3, 26]: 0.718 (inactive) | z-score [3, 27]: -0.268

COc1ccc(C(=O)c2ccc(C)cc2)c(O)c1
fold change [2, 22]: 0.81 (inactive) | fold change [2, 23]: 1.2 | cell count [2, 24]: 4460 | cell count [2, 25]: 5510 | remaining NAD [15]: 10 nM (inactive)

CCN(CC)CCNC(=O)c1c(C)[nH]c(C=C2C(=O)Nc3ccc(F)cc32)c1C
liver cell % of control [1]: 117% and 132% and 81.2% | parasite % of control [1]: 0.0958% (inactive) and 0.227% (active) and 376% (inactive) | fold change [2, 22]: 0.743 (inactive) | fold change [2, 23]: 1.2 | cell count [2, 24]: 2230 | cell count [2, 25]: 3000 | z-score [3, 26]: -0.621 (inactive) | z-score [3, 27]: -1.61

CCCCCCCCCCCCCCCCCC(=O)OC(CC(=O)O)C[N+](C)(C)C (centres undefined)
inhibition [4]: -2.46% | score [5]: 0.53 | rescue above control [6]: 6.57 | cytochrome c release ratio [7]: 4.04 | inhibition of aggregation [8]: 52.4% | normalised LDH release [18]: 0.986 | glutamate uptake change [9]: -11.2% | aggregation suppression score [11]: -0.125 | period change [19]: -0.05 h (inactive) | inhibition [20]: -2% (inactive) | fluorescence ratio (interference) [21]: 1 (inactive) | fold change [2, 22]: 0.979 (inactive) | fold change [2, 23]: 0.6 | cell count [2, 24]: 4490 | cell count [2, 25]: 4590 | z-score [12]: -1.38 (inactive)

CC1=C(C(=O)O)N2C(=O)C(NC(=O)C(N)c3ccccc3)C2SC1 (centres undefined)
fold change [2, 22]: 0.933 (inactive) | fold change [2, 23]: 1.4 | cell count [2, 24]: 8950 | cell count [2, 25]: 9590 | z-score [12]: 0.52 (inactive)

CC1CNc2c(cccc2S(=O)(=O)NC(CCCN=C(N)N)C(=O)N2CCC(C)CC2C(=O)O)C1 (centres undefined)
fold change [2, 22]: 0.968 (inactive) | fold change [2, 23]: 1.83 | cell count [2, 24]: 10100 | cell count [2, 25]: 10500 | z-score [12]: 0.935 (inactive)

NC(C(=O)NC1C(=O)N2C(C(=O)O)=C(CSc3cn[nH]n3)CSC12)c1ccc(O)cc1 (centres undefined) (tested in a mixture with another compound)
fold change [2, 22]: 0.899 (inactive) | fold change [2, 23]: 1.68 | cell count [2, 24]: 9710 | cell count [2, 25]: 10800 | z-score [12]: 0.555 (inactive)

Cc1ccsc1C(=CCCN1CCCC(C(=O)O)C1)c1sccc1C (centres undefined)
fold change [2, 22]: 0.928 (inactive) | fold change [2, 23]: 1.05 | cell count [2, 24]: 8550 | cell count [2, 25]: 9210 | z-score [12]: 1.02 (inactive)

COCC1=C(C(=O)OC(C)OC(=O)OC(C)C)N2C(=O)C(NC(=O)C(=NOC)c3csc(N)n3)C2SC1 (centres undefined)
fold change [2, 22]: 0.946 (inactive) | fold change [2, 23]: 1.68 | cell count [2, 24]: 9860 | cell count [2, 25]: 10400 | z-score [12]: 0.625 (inactive)
